Experimental data published in PubChem BioAssay (NCI).
About 83,000 compounds went through this panel and 20% of them were active in at least one assay; those are over-represented in the sample as a whole.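 For each line, cells grew in 96-well plates with the test compound present at a single concentration for 48 hours.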 Calls of active or inactive are those of the source. Rule for the calls: active = growth percent below 10; inactive = the rest.

Assays:
Experiment in all cases: NCI-60 one-dose screen, 48 h (100 = growth as untreated, 0 = no growth, -100 = all killed)
Details in all cases: 10 µM unless noted
DU-145 prostate = tested on: DU-145 prostate
K-562 leukemia = tested on: K-562 leukemia
MALME-3M melanoma = tested on: MALME-3M melanoma
MDA-MB-231 breast = tested on: MDA-MB-231 breast
RXF 393 renal = tested on: RXF 393 renal
SF-268 CNS = tested on: SF-268 CNS
SF-295 CNS = tested on: SF-295 CNS
SF-539 CNS = tested on: SF-539 CNS
UACC-257 melanoma = tested on: UACC-257 melanoma
M14 melanoma = tested on: M14 melanoma

Measured: growth

Cc1nc(N)nc(N[C@@H](C)c2nc3cccc(NCc4ccc(C(=O)NO)cc4)c3c(=O)n2-c2ccccc2)n1
inactive: DU-145 prostate 86.9% | K-562 leukemia 47.8% | MALME-3M melanoma 37.7% | MDA-MB-231 breast 81% | RXF 393 renal 65% | SF-268 CNS 87.1% | SF-295 CNS 104% | SF-539 CNS 75.9% | UACC-257 melanoma 58.3% | M14 melanoma 73.7%

O=C(/C=C/c1ccc(F)cc1)c1ccc(NC(=O)N2CCN(c3cc4c(cc3F)c(=O)c(C(=O)O)cn4C3CC3)CC2)cc1
inactive: DU-145 prostate 103% | K-562 leukemia 91.2% | MALME-3M melanoma 91.3% | MDA-MB-231 breast 89.7% | RXF 393 renal 98.3% | SF-268 CNS 89.9% | SF-295 CNS 98.7% | SF-539 CNS 94.1% | UACC-257 melanoma 97.2% | M14 melanoma 97.8%

CCCCCC(=O)Oc1ccc(/C(=C(\C)c2ccccc2)c2ccc(OCCN3CCCCC3)cc2)cc1
inactive: DU-145 prostate 97.2% | K-562 leukemia 20.1% | MALME-3M melanoma 68% | MDA-MB-231 breast 95% | RXF 393 renal 82.7% | SF-268 CNS 84.5% | SF-295 CNS 84.2% | SF-539 CNS 59.4% | UACC-257 melanoma 72.4% | M14 melanoma 65.9%

COc1ccc(C(=O)Nc2cccc(C3CCc4c(cc(OC)c(OC)c4OC)O3)c2)cc1 (stereo not given)
inactive: DU-145 prostate 69.9% | K-562 leukemia 16.8% | MALME-3M melanoma 46.2% | MDA-MB-231 breast 63.1% | RXF 393 renal 81.1% | SF-268 CNS 52.7% | SF-295 CNS 42.2% | SF-539 CNS 61.3% | UACC-257 melanoma 52% | M14 melanoma 34.2%

COc1cccc(-c2nc3occn3c2-c2ccnc(NCCNS(=O)(=O)c3cccc4ccccc34)n2)c1
inactive: DU-145 prostate 107% | K-562 leukemia 95.1% | MALME-3M melanoma 111% | MDA-MB-231 breast 112% | RXF 393 renal 102% | SF-268 CNS 96.8% | SF-295 CNS 106% | SF-539 CNS 109% | UACC-257 melanoma 104% | M14 melanoma 117%

O=C1OC(Cc2ccccc2)C1c1ccccc1 (stereo not given)
inactive: DU-145 prostate 110% | K-562 leukemia 108% | MALME-3M melanoma 106% | MDA-MB-231 breast 102% | RXF 393 renal 120% | SF-268 CNS 97.9% | SF-295 CNS 98.2% | SF-539 CNS 102% | UACC-257 melanoma 93.9% | M14 melanoma 104%

CCSCC1CC(O)(c2ccccc2)CC(c2ccc(F)cc2)O1 (stereo not given)
active: DU-145 prostate 9.94% | MALME-3M melanoma -17.8% | RXF 393 renal -5.44% | SF-295 CNS -14.8% | M14 melanoma 5.84%
inactive: K-562 leukemia 11.9% | MDA-MB-231 breast 20.6% | SF-268 CNS 20% | SF-539 CNS 36.5% | UACC-257 melanoma 35.7%

CCCOC(=O)N[C@H]1CCc2c(Cl)c(OC)c(OC)c(OC)c2-c2ccc(SC)c(=O)cc21
active: DU-145 prostate 3.02% | K-562 leukemia 9.67% | MDA-MB-231 breast -16.7% | SF-539 CNS 3.18% | M14 melanoma -13.6%
inactive: MALME-3M melanoma 25.2% | RXF 393 renal 24.3% | SF-268 CNS 24.7% | SF-295 CNS 17.5% | UACC-257 melanoma 72.4%

CCCCCN1C=C/C(=C\C(=O)N(C)c2ccccc2Br)c2ccccc21
inactive: DU-145 prostate 109% | K-562 leukemia 74.6% | MALME-3M melanoma 91% | MDA-MB-231 breast 97.6% | RXF 393 renal 101% | SF-268 CNS 96.4% | SF-295 CNS 95.1% | SF-539 CNS 99.6% | UACC-257 melanoma 93% | M14 melanoma 104%

CCCOc1ccc(/C=N/Nc2cc(C)nc3ccc(Cl)cc23)cc1
active: K-562 leukemia -37% | MALME-3M melanoma -59% | RXF 393 renal -18.9% | SF-295 CNS -74.3% | SF-539 CNS -62.6% | M14 melanoma -29.8%
inactive: DU-145 prostate 24.2% | MDA-MB-231 breast 60.1% | SF-268 CNS 83.8% | UACC-257 melanoma 89.8%

CCOc1ccc(/C=N/Nc2cc(C)nc3ccc(Br)cc23)cc1
inactive: DU-145 prostate 94.2% | K-562 leukemia 20.2% | MALME-3M melanoma 102% | MDA-MB-231 breast 68.5% | RXF 393 renal 85.8% | SF-268 CNS 99.7% | SF-295 CNS 82.7% | SF-539 CNS 102% | UACC-257 melanoma 96% | M14 melanoma 94%

c1ccc(-c2c(-c3ccccc3)[n+](Cc3ccc4ccccc4c3)c(-c3cccc4ccccc34)n2Cc2ccc3ccccc3c2)cc1
active: DU-145 prostate -51.3% | K-562 leukemia -3.62% | MALME-3M melanoma -87.9% | MDA-MB-231 breast -70.5% | RXF 393 renal -94.3% | SF-268 CNS -38.9% | SF-295 CNS -86% | SF-539 CNS -83.5% | UACC-257 melanoma -42.5% | M14 melanoma -63.5%

CCOC(=O)c1cc(C(=O)c2ccc(OC)c(OC)c2)n2ccc(/C=C/c3cc[n+](CC(=O)c4ccc(OC)c(OC)c4)cc3)cc12
inactive: DU-145 prostate 96.3% | K-562 leukemia 78.2% | MALME-3M melanoma 97.3% | MDA-MB-231 breast 89.4% | RXF 393 renal 111% | SF-268 CNS 99.5% | SF-295 CNS 102% | SF-539 CNS 87.3% | UACC-257 melanoma 98.7% | M14 melanoma 96.9%

C/C(=N\NC(=O)CSc1nc2ccccc2c(=O)n1Cc1ccc(S(N)(=O)=O)cc1)c1ccc(F)cc1
inactive: DU-145 prostate 111% | K-562 leukemia 103% | MALME-3M melanoma 106% | MDA-MB-231 breast 101% | RXF 393 renal 109% | SF-268 CNS 98.8% | SF-295 CNS 102% | SF-539 CNS 104% | UACC-257 melanoma 107% | M14 melanoma 107%

CC(=O)O[C@@H]1C2CCC3C(CC[C@@]4(C)C3CC[C@@H]4C(C)N(C)C)[C@@]2(C)CC[C@@H]1NC(=O)C=C(C)C (stereo not given in full)
active: K-562 leukemia 2.24% | MALME-3M melanoma -59.4% | MDA-MB-231 breast -10.3% | RXF 393 renal -51.5% | SF-268 CNS -23.4% | SF-295 CNS -15.3% | SF-539 CNS -52.7% | UACC-257 melanoma -40.9% | M14 melanoma -44.4%
inactive: DU-145 prostate 51.4%

COc1cccc(/C=N/NC(=O)c2cnn3c2NC(c2ccccc2)C3)c1Oc1ccccc1 (stereo not given)
inactive: DU-145 prostate 89.8% | K-562 leukemia 36% | MALME-3M melanoma 75.3% | MDA-MB-231 breast 90.7% | RXF 393 renal 82.1% | SF-268 CNS 88.3% | SF-295 CNS 63.3% | SF-539 CNS 84% | UACC-257 melanoma 86.3% | M14 melanoma 50.2%

CC(=O)O[C@H]1Cc2c([nH]c3ccccc23)[C@@H](c2ccc(Cl)cc2)N1C(=O)CCNC(C)(C)C
active: K-562 leukemia 8.71% | MALME-3M melanoma -37.8% | MDA-MB-231 breast -26% | M14 melanoma -0.737%
inactive: DU-145 prostate 65.2% | RXF 393 renal 39.6% | SF-268 CNS 61.3% | SF-295 CNS 68.3% | SF-539 CNS 40.1% | UACC-257 melanoma 65.1%

Cc1cc2nc3c4cc(C=O)ccc4n(CCN(C)C)c3nc2cc1C
inactive: MDA-MB-231 breast 24% | RXF 393 renal 19.4% | SF-268 CNS 37.3% | SF-295 CNS 17.1% | SF-539 CNS 21% | UACC-257 melanoma 11.4% | M14 melanoma 15.8%
active: DU-145 prostate 0.0752% | K-562 leukemia 5.5% | MALME-3M melanoma -3.12%

C=C1C(=O)O[C@H]2[C@H]1CC/C(CNC(=O)/C=C/c1cccc(OC)c1)=C\CC[C@@]1(C)O[C@@H]21
active: K-562 leukemia 3.75% | MALME-3M melanoma -45% | MDA-MB-231 breast 7.34% | RXF 393 renal -80.5% | SF-539 CNS -70.5% | UACC-257 melanoma -6.14% | M14 melanoma -36.8%
inactive: DU-145 prostate 13.2% | SF-268 CNS 48.4% | SF-295 CNS 71.8%

O=Cc1cc2ccccc2nc1Oc1ccc(C(F)(F)F)cc1
inactive: DU-145 prostate 98.4% | K-562 leukemia 59% | MALME-3M melanoma 96% | MDA-MB-231 breast 75.7% | RXF 393 renal 91.9% | SF-268 CNS 83.4% | SF-295 CNS 82.9% | SF-539 CNS 97.8% | UACC-257 melanoma 107% | M14 melanoma 99.8%

Nc1c(C(=O)Nc2cccc3cnccc23)sc2nc3c(cc12)CN(Cc1ccccc1)CC3
inactive: DU-145 prostate 109% | K-562 leukemia 96.5% | MALME-3M melanoma 101% | MDA-MB-231 breast 89.1% | RXF 393 renal 103% | SF-268 CNS 103% | SF-295 CNS 106% | SF-539 CNS 107% | UACC-257 melanoma 124% | M14 melanoma 102%

CCCCC[n+]1ccc(SCC(=O)N(C)c2ccc(Oc3ccccc3)cc2)c2ccccc21
inactive: DU-145 prostate 112% | K-562 leukemia 25.4% | MALME-3M melanoma 84.8% | MDA-MB-231 breast 110% | RXF 393 renal 115% | SF-268 CNS 116% | SF-295 CNS 91.4% | SF-539 CNS 107% | UACC-257 melanoma 96.2% | M14 melanoma 102%

CC1(C)c2[nH]c3ccccc3c2C[C@]2(C)[C@H]3C(=O)C=C4[C@@H]5C[C@@](C)(C(N)=O)CC[C@]5(C)CC[C@@]4(C)[C@]3(C)CC[C@@H]12
inactive: DU-145 prostate 92.2% | K-562 leukemia 31.3% | MALME-3M melanoma 79.3% | MDA-MB-231 breast 74.1% | RXF 393 renal 70.5% | SF-268 CNS 69.1% | SF-295 CNS 82.9% | SF-539 CNS 92.8% | UACC-257 melanoma 83.2% | M14 melanoma 80.2%

O=c1ccc(-c2nc(N3CCOCC3)c3ccccc3n2)c[nH]1
inactive: DU-145 prostate 93.6% | K-562 leukemia 116% | MALME-3M melanoma 99.4% | MDA-MB-231 breast 88.4% | RXF 393 renal 103% | SF-268 CNS 88.1% | SF-295 CNS 90.5% | SF-539 CNS 93.5% | UACC-257 melanoma 124% | M14 melanoma 93.3%

COC(=O)CNC(=O)[C@]12CCC(C)(C)C[C@H]1C1=CC[C@@H]3[C@@]4(C)Cc5c([nH]c6ccccc56)C(C)(C)[C@@H]4CC[C@@]3(C)[C@]1(C)CC2
inactive: DU-145 prostate 97.6% | K-562 leukemia 59.3% | MALME-3M melanoma 92.2% | MDA-MB-231 breast 93.9% | RXF 393 renal 94.2% | SF-268 CNS 84.4% | SF-295 CNS 84.7% | SF-539 CNS 102% | UACC-257 melanoma 78.8% | M14 melanoma 104%

Cc1cccc(NC(=O)Nc2ccc(-c3ccc4c(c3)NC(=O)/C4=C\c3ccc[nH]3)cc2)c1
inactive: DU-145 prostate 96.4% | K-562 leukemia 82.8% | MALME-3M melanoma 105% | MDA-MB-231 breast 93% | RXF 393 renal 102% | SF-268 CNS 95.2% | SF-295 CNS 66.1% | SF-539 CNS 62.7% | UACC-257 melanoma 102% | M14 melanoma 84.9%
